Structures can show the parent of a compound that is named as a salt. ± gives the standard deviation of the averaged measurements.
How the values were obtained:
Assay in all cases: growth (OD600 after 10 h); higher = more growth (less inhibition)
[1] = system: E. coli TESEC Alr+ wild-type control; conditions: compound 0.1 mM; raw OD600 reference: median of DMSO wells 0.241, cell-free background 0.041
Protocol: (§1)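 TESEC Mtb Alr E. coli, or the Alr+ wild-type control, in 384-well plates with Prestwick library compounds at 0.1 mM and 1% DMSO, across arabinose induction levels of 1E3 to 1E7 nM. Growth is read as OD600 after 10 h at 37 °C in triplicate biological replicates.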

E. coli TESEC Mtb Alr [2] = conditions: compound 0.1 mM
Protocol: as §1

E. coli TESEC Mtb Asd = conditions: compound 0.1 mM
Protocol: (§2)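 TESEC E. coli strains in which the native enzyme is deleted and replaced by arabinose-inducible Mtb Asd, DapB, CysH or TrpD, each grown in its selective medium. Strains were screened against the Prestwick library at 0.1 mM and 1% DMSO in 384-well format at low and high arabinose induction. Growth is read as OD600 after 10 h in triplicate.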

E. coli TESEC Mtb DapB = conditions: compound 0.1 mM
Protocol: as §2

[3] = system: E. coli TESEC Alr+ wild-type control; conditions: compound 0.1 mM; raw OD600 reference: median of DMSO wells 0.49, cell-free background 0.052
Protocol: (§3)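 TESEC Mtb Alr E. coli (ΔaraC ΔtolC ΔentC Δalr ΔdadX, arabinose-inducible Mtb Alr) or the Alr+ wild-type control strain, grown in defined M9-fructose medium without D-alanine in 96-well plates with Prestwick library compounds at 0.1 mM and 1% DMSO. Low Alr induction is 0.1 µM arabinose and high induction is 10 mM arabinose.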

E. coli TESEC Mtb Alr [4] = conditions: compound 0.1 mM; remark: listed apart in the source
Protocol: as §3

[5] = arabinose 1000 nM, raw OD600 reference: median of DMSO wells 0.294, cell-free background 0.041
[6] = arabinose 10000 nM, raw OD600 reference: median of DMSO wells 0.264, cell-free background 0.041
[7] = arabinose 100000 nM, raw OD600 reference: median of DMSO wells 0.201, cell-free background 0.041
[8] = arabinose 1000000 nM, raw OD600 reference: median of DMSO wells 0.193, cell-free background 0.041
[9] = arabinose 10000000 nM, raw OD600 reference: median of DMSO wells 0.146, cell-free background 0.041
[10] = arabinose induction (level): High, raw OD600 reference: median of DMSO wells 0.331, cell-free background 0.041
[11] = arabinose induction (level): Low, raw OD600 reference: median of DMSO wells 0.417, cell-free background 0.041
[12] = arabinose induction (level): High, raw OD600 reference: median of DMSO wells […], cell-free background 0.041
[13] = arabinose induction (level): Low, raw OD600 reference: median of DMSO wells 0.227, cell-free background 0.041
[14] = arabinose 100 nM, raw OD600 reference: median of DMSO wells 0.413, cell-free background 0.052
[15] = arabinose 10000000 nM, raw OD600 reference: median of DMSO wells […], cell-free background 0.052

SMILES | growth [1] | growth (E. coli TESEC Mtb Alr [2]; [5]) | growth (E. coli TESEC Mtb Alr [2]; [6]) | growth (E. coli TESEC Mtb Alr [2]; [7]) | growth (E. coli TESEC Mtb Alr [2]; [8]) | growth (E. coli TESEC Mtb Alr [2]; [9]) | growth (E. coli TESEC Mtb Asd; [10]) | growth (E. coli TESEC Mtb Asd; [11]) | growth (E. coli TESEC Mtb DapB; [12]) | growth (E. coli TESEC Mtb DapB; [13]) | growth [3] | growth (E. coli TESEC Mtb Alr [4]; [14]) | growth (E. coli TESEC Mtb Alr [4]; [15])
CC1(C)O[C@@H]2C[C@H]3[C@@H]4C[C@H](F)C5=CC(=O)C=C[C@]5(C)[C@H]4[C@@H](O)C[C@]3(C)[C@]2(C(=O)CO)O1 [Flunisolide] | 0.204 ± 0.015 | 0.297 ± 0.0098 | 0.261 ± 0.0019 | 0.192 ± 0.011 | 0.159 ± 0.0049 | 0.138 ± 0.0048 | 0.342 ± 0.064 | 0.458 ± 0.025 | 0.214 ± 0.021 | 0.241 ± 0.01 | 0.418 ± 0.031 | 0.4 ± 0.0095 | 0.335 ± 0.012
COc1ccc2[nH]cc(CCNC(C)=O)c2c1 [Melatonin] | 0.246 ± 0.0061 | 0.29 ± 0.0068 | 0.27 ± 0.005 | 0.204 ± 0.029 | 0.183 ± 0.0071 | 0.1406 ± 0.0012 | 0.252 ± 0.066 | 0.348 ± 0.11 | 0.202 ± 0.026 | 0.23 ± 0.026 | 0.521 ± 0.086 | 0.409 ± 0.01 | 0.354 ± 0.013
CN(c1nccc(=O)[nH]1)C1CCN(c2nc3ccccc3n2Cc2ccc(F)cc2)CC1 [Mizolastine] | 0.18 ± 0.016 | 0.221 ± 0.011 | 0.172 ± 0.0085 | 0.215 ± 0.01 | 0.0813 ± 0.0018 | 0.1409 ± 0.0014 | 0.177 ± 0.0092 | 0.293 ± 0.036 | 0.2 ± 0.039 | 0.174 ± 0.012 | 0.426 ± 0.018 | 0.406 ± 0.0081 | 0.162 ± 0.026
C/C=C(/C(=C/C)c1ccc(O)cc1)c1ccc(O)cc1 [Dienestrol] | 0.0526 ± 0.0075 | 0.0496 ± 0.0047 | 0.0394 ± 0.0002 | 0.0419 ± 0.0015 | 0.0393 ± 0.0001 | 0.0759 ± 0.031 | 0.0492 ± 0.0033 | 0.0498 ± 0.0031 | 0.122 ± 0.035 | 0.0554 ± 0.0074 | 0.139 ± 0.14 | 0.0576 ± 0.014 | 0.05137 ± 0.00032
CN(Cc1ccc(C(C)(C)C)cc1)Cc1cccc2ccccc12 [Butenafine Hydrochloride] | 0.182 ± 0.0021 | 0.177 ± 0.0088 | 0.2 ± 0.0095 | 0.147 ± 0.0047 | 0.0789 ± 0.0012 | 0.116 ± 0.0035 | 0.204 ± 0.012 | 0.182 ± 0.019 | 0.15 ± 0.019 | 0.169 ± 0.02 | 0.399 ± 0.012 | 0.312 ± 0.013 | 0.11 ± 0.0097
COc1ccc2cc(CCC(C)=O)ccc2c1 [Nabumetone] | 0.168 ± 0.0082 | 0.208 ± 0.028 | 0.2236 ± 0.0013 | 0.152 ± 0.012 | 0.109 ± 0.0058 | 0.14 ± 0.0083 | 0.304 ± 0.073 | 0.247 ± 0.04 | 0.175 ± 0.0022 | 0.187 ± 0.0098 | 0.485 ± 0.0083 | 0.399 ± 0.01 | 0.297 ± 0.017
CN(C)C(=N)NC(=N)N [Metformin hydrochloride] | 0.253 ± 0.0099 | 0.281 ± 0.026 | 0.258 ± 0.0057 | 0.238 ± 0.03 | 0.178 ± 0.0068 | 0.145 ± 0.0029 | 0.372 ± 0.032 | 0.404 ± 0.032 | 0.218 ± 0.037 | 0.235 ± 0.043 | 0.447 ± 0.052 | 0.404 ± 0.015 | 0.349 ± 0.032
CN(C)CCc1c[nH]c2ccc(Cn3cncn3)cc12 [Rizatriptan benzoate] | 0.24 ± 0.0036 | 0.2899 ± 0.0026 | 0.258 ± 0.00081 | 0.198 ± 0.0062 | 0.213 ± 0.022 | 0.141 ± 0.006 | 0.337 ± 0.057 | 0.417 ± 0.051 | 0.193 ± 0.0065 | 0.211 ± 0.015 | 0.633 ± 0.061 | 0.408 ± 0.012 | 0.34 ± 0.0085

— the supplement of paper PMC9262897, “Low-cost anti-mycobacterial drug discovery using engineered E. coli” (Nature Communications, 2022)
